# EBNA-1 inh = blocks EBNA-1 binding to DNA; AID 1950; actives 0.34% (n = 300,000); inhibition, % at 14.8 µM; EBNA-1 DNA binding, fluorescence polarization; in the data active = inhibition above about 28%
# rCAG binder = molecules binding r(CAG) RNA repeats | actives 1.3% (n = 370,000) | AID 651821 | r(CAG) RNA repeat, TO-PRO-1 dye displacement fluorescence | inhibition, % at 3 µM;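 active = inhibition above the plate cutoff, the mean of all test compounds on that plate plus 3 SD, cut at about 35% in these data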;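 also: 0% = DMSO alone and 100% = 100 µM mitoxantrone as full dye displacement; higher means more dye released from RNA so lower well fluorescence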
# ZTA counter = counter-screen for EBNA-1 inhibitors: inhibitors of Epstein-Barr virus ZTA. ZTA-DNA binding, fluorescence polarization. actives 0.15% (n = 320,000). AID 2234. inhibition, % at 11 µM; in the data active = inhibition above about 33%
# Target sequence (P03206 whole entry, looked up): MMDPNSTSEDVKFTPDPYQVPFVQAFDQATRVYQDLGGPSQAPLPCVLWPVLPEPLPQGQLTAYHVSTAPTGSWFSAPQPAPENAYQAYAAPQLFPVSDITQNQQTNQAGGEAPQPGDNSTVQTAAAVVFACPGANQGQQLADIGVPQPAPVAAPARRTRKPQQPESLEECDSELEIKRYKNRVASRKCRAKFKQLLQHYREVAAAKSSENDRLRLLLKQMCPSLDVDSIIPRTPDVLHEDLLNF
# PAFAH1B3 FP inh = PAFAH1B3 (human) inhibition | Q15102 | recombinant PAFAH1B3, FP-rhodamine probe, fluorescence polarization | inhibition, % at 3.39 µM | actives 0.28% (n = 340,000);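 active = inhibition above the screen-wide average of all tested compounds plus 3 SD, cut at about 25% in these data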;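 also: 0% = enzyme with DMSO only and 100% = wells lacking PAFAH1B3 protein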
# Target sequence (Q15102 whole entry, looked up): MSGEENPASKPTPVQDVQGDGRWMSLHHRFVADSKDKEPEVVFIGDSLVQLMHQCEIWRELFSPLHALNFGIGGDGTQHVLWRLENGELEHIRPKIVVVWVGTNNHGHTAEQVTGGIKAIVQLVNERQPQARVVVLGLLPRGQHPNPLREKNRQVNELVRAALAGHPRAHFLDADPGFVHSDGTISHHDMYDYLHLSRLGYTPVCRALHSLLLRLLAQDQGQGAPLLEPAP
# PAFAH1B2 FP inh = PAFAH1B2 (human) inhibition | actives 1.2% (n = 340,000) | recombinant PAFAH1B2, FP-rhodamine activity probe, fluorescence polarization | inhibition, % at 3.39 µM | P68402;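 active = inhibition above the mean of all tested compounds plus 3 SD, cut at about 24% in these data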;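 also: 0% = enzyme with DMSO and 100% = wells lacking PAFAH1B2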
# PAFAH2 FP inh = PAFAH2 (human) inhibition; Q99487; recombinant PAFAH2, FP-rhodamine activity probe, fluorescence polarization; inhibition, % at 3.39 µM; actives 0.99% (n = 340,000); AID 492956;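 active = inhibition above the mean over all tested compounds plus 3 SD, cut at about 30% in these data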;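 also: inhibitors block probe labeling of enzyme so polarization drops; 0% = enzyme with DMSO and 100% = wells lacking PAFAH2 protein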
# PAFAH2 confirm = confirmation of human PAFAH2 inhibitors; shares compounds with PAFAH2 FP inh; actives 65% (n = 2,300); recombinant PAFAH2, FP-rhodamine activity probe, fluorescence polarization; inhibition, % at 3.39 µM;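 active = mean inhibition over three repeats above a set limit taken from the earlier primary screen, cut at about 30% in these data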;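 also: inhibitor blocks binding of rhodamine activity probe so polarization falls; 0% = enzyme with DMSO and 100% = wells lacking PAFAH2 protein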
# Starred values were filed as active, the others as inactive; . = no result given. This is a sample that favours compounds with a hit; in the whole collection about 2.9% have one here.
SMILES,EBNA-1 inh,rCAG binder,ZTA counter,PAFAH1B3 FP inh,PAFAH1B2 FP inh,PAFAH2 FP inh,PAFAH2 confirm
COc1ccc(C(=O)NCCNc2nc3cc(C)cc(C)c3cc2C#N)c(OC)c1,.,7,.,.,.,.,.
CC(=O)N1CCN(S(=O)(=O)c2cccc(C(=O)OCC(=O)NC(=O)c3cccn3C)c2)CC1,4,-2,0,4,4,35*,32*
CCOC(=O)c1c(-c2cc(OC)c(OC)c(OC)c2)csc1NC(=O)c1ccccc1,.,4,.,.,.,.,.
NS(=O)(=O)c1cccc(NC(=O)COC(=O)c2ccccc2SCC(=O)N2CCCC2)c1,.,8,.,17,1,40*,36*
Cc1nn(-c2ccccc2)c(C)c1/C=C/C(=O)OCC(=O)Nc1ncc(Cl)cc1Cl,-13,7,-17,-4,-4,49*,55*
COC(=O)c1cc(Cl)ccc1NCC(N)c1ccccc1 (stereo not drawn),.,5,.,.,.,.,.
CCOC(=O)[C@]12CCCC3=C1N(CCC3)C(=O)[C@@H](CC(=O)NCc1ccccc1)C2,.,0,.,.,.,.,.
O=C(COC(=O)/C=C/c1ccco1)Nc1ncc(C(F)(F)F)cc1Cl,-1,30,13,1,0,8,.
Cc1cc(C(=O)OCC(=O)NC2(C#N)CCCCC2)c(C)o1,.,-2,0,7,3,75*,75*
O=C(NCCN1CCOCC1)c1cccc(S(=O)(=O)Nc2ccc(Br)cc2)c1,.,8,14,-3,1,5,.
O=C(COC(=O)CCS(=O)(=O)c1ccc(Cl)cc1)NC1CCCCC1,0,-7,1,11,9,1,.
CN(C(=O)COC(=O)c1ccc(NS(=O)(=O)c2cccs2)cc1)C1CCCCC1,-12,21,-23,12,0,70*,72*
O=C(O/N=C/C1=C(Cl)c2ccccc2CC1)c1ccc(F)cc1,-1,0,-4,-4,15,35*,40*
O=C(COC(=O)/C=C/c1ccco1)NCc1ccc(Cl)cc1Cl,.,2,.,3,4,77*,63*
O=C(CSc1ccccc1C(=O)O)c1ccc([N+](=O)[O-])cc1,-11,0,-23,5,0,46*,56*
COc1ccccc1/C=C/C(=O)c1ccc(Cl)cc1,13,0,5,7,0,1,.
COC(=O)c1cc(=O)nc(NN=Cc2ccccc2)s1,.,6,.,.,.,.,.
COc1ccc(C(=O)OCC(=O)NCCCc2ccccc2)cc1[N+](=O)[O-],2,-6,7,4,13,30*,12
CCCCCCC(c1c(C)n(C)n(-c2ccccc2)c1=O)c1c(C)n(C)n(-c2ccccc2)c1=O,-2,-3,13,2,4,70*,70*
C=C(C)CSc1nnc(-c2cc(-c3ccccc3)n[nH]2)n1N,.,0,.,.,.,.,.
C#C[C@]1(O)CC[C@H]2[C@@H]3CCc4cc(OC5CCCC5)ccc4[C@H]3CC[C@@]21C,3,2,8,-4,1,53*,51*
COc1ccc(-c2noc(CSc3nnc(CCc4ccccc4)n3-c3ccccc3)n2)cc1OC,-8,-4,7,-2,-5,-2,.
[O-][n+]1onc2c1CCc1nnccc1-2,4,0,12,7,3,8,.
O=C(COC(=O)c1ccc(OC(F)F)cc1)Nc1cccc(S(=O)(=O)NC2=NCCC2)c1,.,1,9,10,-1,31*,19
CCCCNC(=O)C[C@H]1C[C@@]2(C(=O)OCC)CCCC3=C2N(CCC3)C1=O,.,-3,.,.,.,.,.
SMILES,EBNA-1 inh,rCAG binder,ZTA counter,PAFAH1B3 FP inh,PAFAH1B2 FP inh,PAFAH2 FP inh,PAFAH2 confirm
Cc1cnc(C(=O)OCC(=O)Nc2ncc(Cl)cc2Cl)cn1,.,11,-9,0,7,11,.
CCS(=O)c1ccccc1C(=O)OCC(=O)Nc1cccc(S(=O)(=O)N2CCCCC2)c1 (stereo not drawn),.,7,0,-7,0,59*,53*
Cc1cc(C(=O)OCC(=O)Nc2cccc(S(N)(=O)=O)c2)c(C)o1,.,6,.,4,4,28,.
O=C(COC(=O)c1ccco1)Nc1cc(S(=O)(=O)N2CCOCC2)ccc1Cl,.,1,.,8,6,58*,35*
COc1cc(OC)c(NS(=O)(=O)c2cc(C(=O)OCC(=O)NCC3CCCO3)ccc2OC)cc1Cl (stereo not drawn),0,6,0,14,9,71*,52*
CC(NC(=O)COC(=O)c1ccccc1F)C1CC2CCC1C2 (stereo not drawn),.,1,.,11,19,76*,63*
Cc1cc(C(=O)OCC(=O)Nc2cccc(S(=O)(=O)N3CCOCC3)c2)c(C)o1,-9,3,-24,2,-4,36*,27
CCOc1cc(/C=C2\C(=O)N(c3nc(-c4ccc(Br)cc4)cs3)N=C2c2ccccc2)ccc1O,7,.,-5,15,2,55*,45*
O=C(C[C@H]1CC[C@@H]2[C@H](COC[C@@H](O)CN2Cc2cccc(F)c2)O1)NCC1CCCCC1,.,0,.,.,.,.,.
Cn1nnnc1SCC1=C(C(=O)O)N2C(=O)C(NC(=O)C3CC3c3ccccc3)C2SC1 (stereo not drawn),-7,11,8,-3,7,44*,6
CNS(=O)(=O)c1cccc(C(=O)OCC(=O)N2CC(C)OC(C)C2)c1 (stereo not drawn),17,0,14,1,3,1,.
COCCCNc1nc2ccccc2nc1NS(=O)(=O)c1ccc(C)cc1C,-3,30,5,5,8,-1,.
CC(NCc1ccco1)C(=O)N1CCN(Cc2ccccc2F)CC1 (stereo not drawn),.,6,.,.,.,.,.
CC(C)=CCC/C(C)=C/CN1C(=O)N(c2ccc(F)cc2)[C@H]2C[C@@H](c3ccccc3)[C@@H](C)[C@@H](C(=O)N3CCOCC3)C[C@H]21,.,5,.,.,.,.,.
CCOc1ccc(C(=O)OCC(=O)NCC2CCCO2)cc1 (stereo not drawn),.,3,.,7,5,48*,28
Cc1cccc(C)c1NC(=O)C1C(c2ccccc2)=Nc2ccccc2N1C(=O)c1cnccn1 (stereo not drawn),.,2,.,.,.,.,.
COc1ccc(NC(=O)COC(=O)/C=C/c2ccc(OC)c(S(=O)(=O)N3CCOCC3)c2)cc1,-8,1,-13,3,-1,62*,58*
COC(=O)CCC(=O)Nc1sc(Cc2ccccc2)c(C)c1C(N)=O,14,7,-11,7,0,-2,.
O=C(OCc1nnc(-c2ccccc2)o1)c1ccccc1,-1,-6,-15,1,1,57*,50*
O=c1oc(-c2cccs2)nc2c1cnn2-c1ccccc1,5,1,4,0,3,66*,54*
